PubChem BioAssay AID686978 (National Center for Advancing Translational Sciences (NCATS), 2013)
In all, about 420,000 compounds went through this assay and about 64,000 (15%) were called active. Not shown: some 27% with an inconclusive outcome. Only a sample is shown. Values without a mark were called inactive. Calls come from the whole dose curve; as a rule, active = well fitted inhibition curve with a large enough effect; inconclusive = small, poorly fitted or top-dose-only effect; inactive = flat fitted curve, though single readings scatter.

Assay: qHTS for Inhibitors of human tyrosyl-DNA phosphodiesterase 1 (TDP1): qHTS in cells in absence of CPT; note: nearly all actives have a fitted effect of over 55% in size
Settings: DT40 Tdp1-/- hTDP1 cells, no CPT, ATP luminescence, 48 h; activity change, negative = growth inhibition: at 46.2 µM (top of the series)
Procedure, shortened: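 Growth kinetics read by CellTiter-Glo luminescence after ≥48 hr at 37 °C. Cells: DT40 Tdp1-/- stably carrying human TDP1, 400 per well, compound exposure in the absence of CPT (DMSO vehicle).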
% is set by controls: 0 for no effect and ±100 for the full control effect; potency is the fitted concentration of half-maximal effect.

SMILES	activity change, negative = growth inhibition [%]	Potency
Cc1c(C)n(Cc2ccc(Cl)cc2)c2ccc(C(=O)NCCCN3CCOCC3)cc12		18.4 µM (active)
Nc1ccccc1SCc1cc([N+](=O)[O-])cc2c1OCOC2	-24.8	
CNc1ccc(NC(C)=O)cc1[N+](=O)[O-]	-0.228	
CCCCOc1ccc(C(=O)Nc2cccc(-c3nc4ccccc4o3)c2C)cc1	-15	
Cc1ccc(CN2CCC(n3nccc3NC(=O)CCCc3ccccc3)CC2)o1	-21.2	
Cc1cc(O)c(C2(O)C(=O)Nc3ccccc32)cc1C (centres undefined)	-2.69	
Cc1cc(-c2ccc(S(=O)(=O)N3CCc4ccccc4C3)s2)on1	-11.1	
Clc1ccc(C=NC23CN4CN(CN(C4)C2)C3)cc1	5.74	
COc1ccc(OC)c(-n2cc3c(=O)n(C)c(=O)n(C)c3c2)c1		14.6 µM (active)
CC(=O)N1CCN(C(=O)C2(NC(=O)Nc3ccc(C)cc3)CCCCC2)CC1	26.9	
S=C(Nc1cccc(Cl)c1)Nc1ccc2c(c1)OCCO2	-15.8	
Cc1ccc(S(=O)(=O)N2CCC(C(=O)N3CCCCCCC3)CC2)cc1		20.6 µM (active)
COc1cccc(NC(=O)CN(C)S(=O)(=O)c2ccc(C)cc2)c1	-27.5	
COc1ccc(-c2csc3ncnc(N4CCN(S(=O)(=O)c5ccccc5C#N)CC4)c23)cc1		16.4 µM (active)
O=C(/C=C/c1ccc(Cl)cc1Cl)c1cccnc1		14.6 µM (active)
CC1(C)CC(=O)C2=C(C1)N=C1SCCC(=O)N1C2c1ccc(C(F)(F)F)cc1 (centres undefined)	-20.3	
O=C(O)CCCC(=O)Nc1ccccc1-n1ccnc1	1.45	
COc1ccccc1NC(=O)C(CC(=O)O)Cc1cc(C)cc(C)c1 (centres undefined)	3.58	
Cc1cccc(NC(=O)C2CCN(C(=O)NC3CCCCC3)CC2)c1	-3.04	
CC1CC(c2ccccc2)n2nc(NC(=O)c3cccs3)nc2N1 (centres undefined)	-20.4	
CCc1ccc(-c2nn(-c3ccccc3C)cc2C(=O)N2CCN(C3CCS(=O)(=O)C3)CC2)cc1 (centres undefined)	4.44	
CCN(CC)c1ccc(NC(=O)Cn2nc3c(cc2=O)CCCC3)c(C)c1	-5.62	
O=C(CSc1nc2c(c(=O)[nH]1)CN(Cc1ccc3c(c1)OCO3)CC2)Nc1cc(F)ccc1F	-18.4	
COc1cc(OC)cc(-c2nc(=S)n3ccsc3n2)c1	-0.435	
Cc1nn(C)c(Cl)c1CN1CCC(n2nccc2NC(=O)C2CCCC2)CC1	11.6	

SMILES	activity change, negative = growth inhibition [%]	Potency
CC(C)c1nc(CNC(=O)CC2C(=O)NCCN2Cc2ccoc2)cs1 (centres undefined)	-1.5	
O=C(CSc1ncc(CO)n1Cc1ccc(F)cc1)NCc1ccco1	-26	
CO[C@@H]1CN(C)C(=O)c2cc(NC(=O)C3CC3)ccc2OC[C@H](C)N(C(=O)CN2CCOCC2)C[C@@H]1C	-1.78	
N#CCCN1CCN(S(=O)(=O)c2ccc(S(=O)(=O)NC3CCCCC3)cc2)CC1	-18.6	
CCOc1ccc(/C=N/NC(=O)CSc2ccccn2)cc1O	-21	
O=C(NN=Cc1ccc([N+](=O)[O-])cc1)C1CC1	-13.3	
CCCNC(=O)c1ccc(N2CCC3(CC2)CC(c2ccc(Cl)cc2)=NO3)c([N+](=O)[O-])c1		20.6 µM (active)
Cc1ccc(NC(=O)CC(=O)Nc2ccc(C)cc2)cc1	1.48	
CCC1CCC/C1=N\NC(=O)c1ccc(Cl)cc1 (centres undefined)	-9.86	
COc1ccc(C2NC(=O)c3ccccc3N2)cc1 (centres undefined)	-29.5	
COC1=CCC2([N+](=O)[O-])CN(CC(=O)O)CC1([N+](=O)[O-])C2 (centres undefined)	-1.54	
COc1cccc(NC(=O)c2cc(S(=O)(=O)N3CCc4ccccc43)cn2C)c1	-1.2	
Cc1ccc(S(=O)(=O)N2CCC(C(=O)N[C@@H](C)C(=O)NCc3ccccc3)CC2)cc1	1.24	
COc1ccccc1C(=O)NC(=S)Nc1ccc(N2CCOCC2)cc1		0.206 µM (active)
COc1ccc(NC(=O)CCN2C(=O)/C(=C/c3ccc4c(c3)OCO4)SC2=S)cc1	-25.5	
Cc1ccc(-c2csc(NC(=O)Cc3cccs3)n2)cc1C	-1.64	
CC1CCN(C(=O)Cn2cc(C(=O)c3ccco3)c3ccccc32)CC1	-5.83	
Cc1cc(C(=O)Nc2c(C)nn(Cc3ccccc3)c2C)on1	3.16	
CCCCCc1c(-c2cccc(Br)c2)ncn1CCc1ccccc1OC		18.4 µM (active)
COc1cc(OC)c2ccc(=O)oc2c1C(CCN1CCN(c2ccccc2)CC1)c1ccc2c(c1)OCO2 (centres undefined)		16.4 µM (active)
Cc1nc2cnc(N3CCN(C)CC3)nc2n(C[C@H]2CCCO2)c1=O	13.7	
CCC1Nc2ncnc(N3CCN(c4ccccc4)CC3)c2N(Cc2ccc(Cl)cc2)C1=O (centres undefined)		20.6 µM (active)
Cc1cc(C)c(NC(=O)c2cc3sc(Cl)cc3n2C)c(C)c1	-14.2	
O=c1c2ccccc2nc2n1C(CSc1ccc(F)cc1)CN2 (centres undefined)	-11.3	
